Compound activity (PubChem BioAssay)
PLK1 PBD inh – blocks phosphopeptide binding to human PLK1 polo-box domain. Plk1 PBD binding of FITC phosphopeptide, fluorescence polarization. Potency, µM, for inactives: max response, negative = inhibition, most hits filed as inhibitors. actives 2.8% (n = 360,000). AID 720504; also: series mostly up to about 57 µM; % is scaled to controls: 0 for no effect and ±100 for the full control effect; nearly all actives have a fitted effect of over 65% in size
PTAP TSG101 blk – blocks PTAP/TSG101 interaction to inhibit HIV-1 budding; Q99816; Fluorescence polarization, FITC-PTAP peptide / Tsg101 binding; Potency, µM (highest dose often 115 µM), for the others: top-dose activity change, negative = inhibition, actives largely listed as inhibitors; 340,000 tested, under 10 active; AID 493005; active = well fitted inhibition curve with a large enough effect in the main read-out, with a control signal flat, not every such curve was filed as active; inconclusive = small, poorly fitted or top-dose-only effect, or effect the other way, or a change in a side signal; inactive = no such curve, though single readings can be large or run the other way; also: % of control where 0% means no effect
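FP read-out: FITC-PTAP peptide, 50 nM final, binding Tsg101 binding domain, 10 uM final; 20 min, r.t.; 10 mM HEPES pH 7.5, 0.15 M NaCl, 0.01% Tween 20, 3 mM EDTA, 0.1 mM TCEP.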
USP1-UAF1 inh – inhibitors of human USP1/UAF1 deubiquitinase | O94782 | recombinant USP1/UAF1, Ub-Rhodamine cleavage fluorescence | Potency, µM (series often up to 57.1 µM), inactives show at the top dose activity change, negative = inhibition, actives largely listed as inhibitors | actives 0.23% (n = 390,000); also: % is scaled to controls: 0 for no effect and ±100 for the full control effect; nearly all actives have a fitted effect of over 60% in size
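In this screen, compounds sit with the deubiquitinase complex (1nM) for 15 min at room temperature before Ub-Rho is added at 150nM final. Fluorescence rise is then followed for 6 reads every 60 seconds.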
KAT2A inh – GCN5L2 (KAT2A) acetyltransferase inhibition; Potency, µM (titrated, usually from 58.9 µM), for inactives: at the highest dose activity change, negative = inhibition, actives largely listed as inhibitors; Q92830; actives 0.21% (n = 390,000); GCN5L2 HAT assay, ThioGlo1 CoA-SH fluorescence; also: % is scaled to controls: 0 for no effect and ±100 for the full control effect
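Compounds, pin-transferred from DMSO stocks, meet 20nM GCN5L2 for 15 min before the reaction begins with H3(1-25) peptide (75uM) and acetyl-CoA (70uM). Thiol-reactive ThioGlo1 reports CoA release over 20 min at room temperature.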
VDR inhibitor – vitamin D3 receptor (human) inhibition; actives 0.93% (n = 400,000); P11473; Potency, µM, without a hit: max response, negative = inhibition, actives largely listed as inhibitors; VDR-SRC2-3 peptide fluorescence polarization, 2 h; also: % is scaled to controls: 0 for no effect and ±100 for the full control effect
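VDR–SRC2-3 interaction, FP format. Cmpds 23 nl via pintool, brief spin, 2 h ambient incubation.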
VDR inh confirm – confirmation of human vitamin D receptor inhibitors | AID 602199 | shares compounds with VDR inhibitor | Potency, µM, most hits filed as inhibitors | actives 89% (n = 840) | VDR-coactivator inhibition assay, qHTS confirmation
VDR FP – VDR (human) coactivator binding inhibition, fluorescein polarization; shares compounds with VDR inhibitor; VDR-coactivator binding, fluorescein fluorescence polarization; Potency, µM (series often up to 57.1 µM), without a hit: top-dose activity change, negative = inhibition, hits mostly inhibitors; actives 48% (n = 840)
VDR bla reporter – VDR (human) inhibition, cell-based beta-lactamase validation; AID 602202; shares compounds with VDR inhibitor; actives 23% (n = 840); Potency, µM (titrated, usually from 46.1 µM), for inactives: at the highest dose activity change, negative = inhibition, most hits filed as inhibitors; VDR beta-lactamase reporter cells, FRET ratio; cells co-treated with VDR agonist LG190178; also: % is scaled to controls: 0 for no effect and ±100 for the full control effect
VDR cytotox – cell toxicity, VDR inhibitor hit counter-screen | shares compounds with VDR inhibitor | cytotoxicity counter-screen, cell viability, qHTS | Potency, µM (highest dose often 48.3 µM), for the others: top-dose activity change, negative = cytotoxicity, usual class: cytotoxic | actives 18% (n = 840) | AID 602204;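 also: plate controls were DMSO for no effect and high-concentration cycloheximide for full effect; nearly all actives have a fitted effect of over 75% in size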
Active calls of the source: *. Compounds with a hit are over-represented: about 3% of the library has one in this group of screens. Unless noted, calls follow the shape of the dose curve; as a rule, active = well fitted curve in the direction sought with a large enough effect; inconclusive = small, poorly fitted or top-dose-only effect, or another doubt; inactive = no such curve, though single readings can be large; an effect the other way counts as inactive or inconclusive. Potency is read from the fitted curve at half-maximal effect.

Results for COC(=O)c1ccccc1NC(=O)c1nc(S(=O)(=O)Cc2ccccc2)ncc1Cl ?
PLK1 PBD inh: inconclusive; PTAP TSG101 blk: 2%; USP1-UAF1 inh: -13%; KAT2A inh: -18%; VDR inhibitor: inconclusive; VDR inh confirm: 3.2*; VDR FP: 3.2µM*; VDR bla reporter: 9.2µM*; VDR cytotox: 21µM*

What do the screens show for `CC(=O)Nc1ccc(C2=NNC(=Nc3cccc(S(=O)(=O)N(C)C)c3)SC2)cc1`?
PLK1 PBD inh: 19µM*; PTAP TSG101 blk: -2%; USP1-UAF1 inh: 10µM*; KAT2A inh: -6%; VDR inhibitor: inconclusive; VDR inh confirm: 13*; VDR FP: 13µM*; VDR bla reporter: inconclusive; VDR cytotox: inconclusive

How did COc1ccc(CN2[C@@H](CC(C)=O)c3ccc(/C=C/C(C)=O)cc3S2(=O)=O)cc1 do in these assays?
PLK1 PBD inh: -9%; PTAP TSG101 blk: -1%; USP1-UAF1 inh: -20%; VDR inhibitor: 79µM*; VDR inh confirm: 5*; VDR FP: inconclusive; VDR bla reporter: inconclusive; VDR cytotox: inconclusive

What do the screens show for `CCSc1nc2ccccc2c(OCc2ccccc2Cl)c1C(=O)OC`?
USP1-UAF1 inh: inconclusive; KAT2A inh: -7%; VDR inhibitor: 6%

What do the screens show for `O=C(CCS(=O)(=O)c1nc(-c2cccs2)cc(C(F)(F)F)n1)Nc1cc(Br)ccc1O`?
USP1-UAF1 inh: -4%; KAT2A inh: -5%; VDR inhibitor: 11µM*; VDR inh confirm: 3.2*; VDR FP: 3.5µM*; VDR bla reporter: -1%; VDR cytotox: inconclusive

What do the screens show for `O=C(O)CSc1cc(NS(=O)(=O)c2cccc([N+](=O)[O-])c2)c2ccccc2c1O`?
PLK1 PBD inh: 1.5µM*; PTAP TSG101 blk: -8%; USP1-UAF1 inh: 18µM*; KAT2A inh: 41%; VDR inhibitor: inconclusive; VDR inh confirm: 5*; VDR FP: 2.5µM*; VDR bla reporter: inconclusive; VDR cytotox: inconclusive

What do the screens show for `CCN(C(=O)COC(=O)CNC(=O)c1ccc2ccccc2c1)C1CCS(=O)(=O)C1` (stereo unspecified)?
PLK1 PBD inh: -4%; PTAP TSG101 blk: -8%; USP1-UAF1 inh: -16%; KAT2A inh: -7%; VDR inhibitor: -11%

What do the screens show for `CCCc1cnc2c(c1SCc1ccc(C(F)(F)F)cc1)c(=O)n(C)c(=O)n2C`?
USP1-UAF1 inh: -5%; KAT2A inh: -8%; VDR inhibitor: 21%

What do the screens show for `O=S(=O)(Nc1ccccc1F)c1cccc(NC(=S)NCCN2CCOCC2)c1`?
PLK1 PBD inh: 0.95µM*; PTAP TSG101 blk: 0%; USP1-UAF1 inh: -29%; KAT2A inh: inconclusive; VDR inhibitor: 35µM*

What do the screens show for `Cc1ccc(S(=O)(=O)NCC(Nc2cccc(Cl)c2)c2ccccc2)cc1` (stereo unspecified)?
USP1-UAF1 inh: inconclusive; KAT2A inh: -11%; VDR inhibitor: 11%
